In the library only some 12% were active in any assay of this set; here they are far more common.
Shiga toxin inh: inhibitors of Shiga toxin in Vero cells; Vero cells, Shiga toxin protein synthesis inhibition reporter; inhibition, % at 38.7 µM; 9.2% of 290,000 active; AID 2315; in the data active means inhibition mostly above about 28%, no sharp cut-off; inactive means mostly below about 43%; further: 0% is about no effect
Cycloheximide cs: affects cycloheximide protein synthesis inhibition readout, counter-screen | 12% of 300,000 active | cell reporter, cycloheximide protein synthesis inhibition counterscreen | max response, % | AID 2314; in the data active means max response mostly above about 13%, no sharp cut-off; inactive means mostly below about 14%; further: read at 38.3 µM for the half of the compounds with a filed dose; 0% is about no effect
FMDV antiviral: foot and mouth disease virus antiviral activity | FMDV antiviral cell-based qHTS | Potency, µM (series often up to 57.9 µM), for the others: at the highest dose activity change, negative = inhibition, actives largely listed as inhibitors | 1.2% of 410,000 active | AID 1159524; calls by dose curve; tested in HEK293T cells; further: read-out not given here; potency means the concentration at half of the fitted maximal effect; on the % scale 0 is the no-effect control and ±100 the full control effect; nearly all actives have a fitted effect of over 45% in size
Sm TGR block: blocks Schistosoma mansoni thioredoxin glutathione reductase. purified TGR, DTNB reduction, TNB absorbance 405 nm. Potency, µM (top dose mostly 114 µM), without a hit: top-dose activity change, negative = inhibition, most hits filed as inhibitors. 3% of 360,000 active; active means well fitted inhibition curve with a large enough effect; inconclusive means small, poorly fitted or top-dose-only effect; inactive means no such curve, though single readings can be large or run the other way; further: potency means the concentration at half of the fitted maximal effect; on the % scale 0 is the no-effect control and ±100 the full control effect; nearly all actives have a fitted effect of over 60% in size
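First, TGR (20 nM dispensed) and NADPH were mixed with compound. Second, a 15 min room-temperature incubation followed. Third, further NADPH and then DTNB were added to start the reaction. Finally, TNB absorbance was monitored kinetically.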
* marks the source's active call; other numbers are inactive results; ? = inconclusive; . = no result given; [ ] = another dose, or the depositor's remark.

SMILES	Shiga toxin inh	Cycloheximide cs	FMDV antiviral	Sm TGR block
COc1nc(C)ccc1-c1noc(-c2ccncc2)n1	25	23*	70%	1%
O=C(/C=C/c1cccc(Oc2ccccc2)c1)N1CCOCC1	86*	34*	76%	4%
CCOC(=O)N1CCN(Cc2ccc3c(c2)CN(C(=O)c2ccc4ncccc4c2)CCO3)CC1	.	.	28µM*	.
COc1ccc(-c2cc3nc4c(c(=O)n3[nH]2)CCC4)cc1	37	21*	14%	3%
O=C(NCc1ccccc1Cl)c1ccc(S(=O)(=O)NCc2ccco2)cc1	.	.	3%	-6%
Cc1ccc(C(=O)CSC2=C(C#N)C(c3ccco3)C3=C(CCCC3=O)N2)cc1 (stereo not given)	-18	18*	0%	?
CC1(C)CC(=O)/C(=N/Nc2ccc(Cl)cc2)CO1	93*	32*	13%	7%
COc1ccc(/C=C2\SC(=S)N(CCCC(=O)N3CCCCC3CCO)C2=O)cc1 (stereo not given)	1	-2	-16%	-9%
O=[N+]([O-])c1ccc(OCc2cnc(Cl)s2)c([N+](=O)[O-])c1	38	20*	20%	.
CC(C)c1ccc(O)c(NC(=S)NC(=O)c2cccnc2)c1	29	13	22%	5%
Cc1nc2cccnc2n1C1CCN(C(=O)Nc2ccccc2C(F)(F)F)CC1	.	.	-27%	0%
COc1ccc(N=C2NC(=O)/C(=C\C=C\c3ccco3)S2)cc1	16	2	8%	.
CCc1nnc(NC(=O)CCS(=O)(=O)c2ccccc2)s1	-6	2	-25%	22µM*
COc1ccc(NCc2cc3cc4c(cc3n(CC(=O)Nc3ccccc3)c2=O)OCO4)cc1	.	.	4%	5%
CCn1c(C)nnc1SCC(=O)Nc1ccc2c(c1)OCCO2	26	13*	26%	4%
O=[N+]([O-])c1ccccc1CCl	.	.	-19%	40µM*
CCCC(C)c1nnc(NC(=O)CCS(=O)(=O)c2ccccc2)s1 (stereo not given)	-14	-2	?	89µM*
COc1ccc(N=c2cc(-c3ccc(O)cc3)oc3ccccc23)cc1	12*	42*	?	-1%
COc1cccc(CNC(=O)c2cc3c(=O)n(Cc4cccnc4)ccc3nc2C)c1	.	.	-14%	2%
O=C(COC(=O)C1=Cc2ccccc2OC1)NCc1ccc(F)cc1	.	.	-14%	.
Cc1ccc(CNC(=O)CCCCCn2c(=O)c3sccc3n(CC(=O)N3CCCCC3C)c2=O)cc1 (stereo not given)	.	.	-18%	-4%
C#CCOc1ccc(-c2nnc(Nc3cccc(C)c3)c3ccccc23)cc1	.	.	?	0%
Cc1onc(-c2ccccc2)c1C(=O)NNC(=S)NC(=O)c1ccc2c(c1)OCO2	90*	46*	-18%	4%
Cc1ccccc1C(=O)O/N=C1\CCS(=O)(=O)c2sccc21	83*	39*	15%	-34%
Cc1ccccc1OCC(=O)OCC(=O)Nc1ccc2c(c1)OCO2	.	.	-6%	.
SMILES	Shiga toxin inh	Cycloheximide cs	FMDV antiviral	Sm TGR block
Cc1noc(/C=C/c2ccccc2F)c1S(=O)(=O)N1CCC(C(=O)N(C)Cc2ccco2)CC1	.	.	-9%	-4%
Cc1cccc(NC(=O)c2ccc(CN3CCN(Cc4ccccc4)CC3)cc2)c1	36	27*	-18%	-32%
O=C1NC(=O)[C@]2(Cc3ccccc3N3CCN(c4ccccc4)CC32)C(=O)N1Cc1ccccc1 (stereo not given in full)	54*	30*	44%	?
NC(=O)c1cc(-c2ccccc2)sc1NC(=O)CN1CCCCC1	36	11*	8%	-18%
Cc1ccc2nc(-c3cccc(N)c3)oc2c1	7	10	.	6%
CC(=O)N1CCc2c(sc3c2c(=O)n(-c2ccccc2)c(=O)n3CC(=O)c2ccc(Cl)cc2)C1	.	.	-23%	-3%
COc1ccc(N2CCN(C(=O)c3ccc(NS(=O)(=O)c4ccc(F)cc4)cc3)CC2)cc1	43	13	26%	4%
S=C(Nc1ccccc1)Nc1ccc(Cl)cc1Cl	139*	29*	52%	25µM*
COc1cccc(C2(O)CC(C(F)(F)F)=NN2C(=O)c2ccccn2)c1 (stereo not given)	65*	38*	26%	?
CC(C)C(CCNC(=O)CC(Cc1ccccc1)c1ccco1)c1ccco1 (stereo not given)	-10	22*	-14%	?
COCc1nnc(NC(=O)CCS(=O)(=O)c2ccccc2)s1	-3	1	-15%	-2%
CCCOc1ccc(Cl)cc1/C=C1/C(=O)ON=C1C	-1	2	?	14µM*
NC(=O)Nc1sc(-c2ccc(F)cc2)cc1C(N)=O	4	17*	22%	.
Cc1ccc(S(=O)Cc2ccc(C(=O)NCc3ccc(OC(C)C)cc3)o2)cc1 (stereo not given)	.	.	-16%	-19%
COc1ccc(S(=O)(=O)N2CCN(Cc3nc4ccc(C)cc4o3)CC2)cc1OC	.	.	-23%	-5%
COc1ccc(-c2nc(CS(=O)CC(=O)NC3CCCCC3)c(C)o2)cc1 (stereo not given)	-6	-6	41%	?
CCOC(=O)C1CCN(CC(=O)c2c(C)[nH]c3ccccc23)CC1	14	0	-8%	35µM*
N#Cc1cc2c(nc1SCC(=O)N1CCCCC1)CCCC2	28	17*	10%	8%
COc1cc(OC)cc(C(=O)NNC(=O)c2ccccn2)c1	-5	15	-7%	1%
CCOP(=O)(OCC)C(NC(=O)c1ccccc1)C(Cl)(Cl)Cl (stereo not given)	-8	-1	-15%	33%
CCN1C(=NCc2ccccc2)N[C@@H](c2ccccc2)[C@H](C(=O)OC)[C@H]1C	-2	0	-13%	8%
CN(C)c1ccc(CNC(=O)c2cc3ccccn3n2)cc1	.	.	29%	2%
Cc1ccc(Oc2coc3cc(O)ccc3c2=O)cc1	29	31*	57%	-5%
Cc1ccccc1CNCCCSc1nnnn1-c1ccccc1	.	.	-9%	0%
CCOc1ncccc1C(=O)OCc1ccc(Cl)cc1	17	15	-10%	-10%
SMILES	Shiga toxin inh	Cycloheximide cs	FMDV antiviral	Sm TGR block
Cc1ccc(S(=O)(=O)NNC(=S)NCCc2ccccc2)cc1	1	-2	6%	?
COc1cccc(NC(=O)Nc2ccc3c(c2)OCO3)c1	77*	40*	77%	-1%
COCCn1c(COc2ccc(OC)cc2)nc2ccccc21	49*	22*	-8%	1%
COc1cccc(/C=N/Nc2ccc([N+](=O)[O-])cc2)c1O	76*	33*	19%	4%
COc1cccc(CNC(=O)c2ccc(CN3CC(=O)N4CCCCC4C3=O)cc2)c1 (stereo not given)	.	.	-11%	-1%
CC(C)CC(NC(=O)CCl)c1ccccc1 (stereo not given)	16	1	-14%	40µM*
CCn1c(COc2ccc(OC)cc2)nc2ccccc21	80*	50*	23%	-11%
COc1ccc(NC(=O)c2cc(=O)c3cc(C)cc(C)c3o2)cc1	.	.	-10%	0%

Source: PubChem (National Center for Advancing Translational Sciences (NCATS))
